28 compounds from ChEMBL document CHEMBL3988442, “University of Dundee, Small-Polar-MMV Screening Library” (2021) can be followed below.

The whole screen tested about 48,000 compounds, of which about 13,000 (27%) showed an effect of 50% or more. The list shows a part of the results.

In this experiment the test system is Wolbachia pipientis. In words: Anti-Wolbachia Cell-Based Screen. It is filed as functional. Also noted: scale not given: in the data most compounds retested in dose-response had high values. Particulars: 5 µM.
For the compound `CCOc1cccc(C(=O)N2CCCn3nc(CCC(=O)O)cc3C2)c1`, the “Percent Effect” value is -15.16%.

Take `CC1(c2ccccc2)CCC(=O)N(CCN2CCOCC2)C1` (stereo not drawn): the “Percent Effect” value amounted to 8.315%.

`Cc1noc(C)c1CN1CC[C@H]2OCC[C@@H](C(=O)N3CCCO3)[C@H]2C1`: the “Percent Effect” value is recorded as -12.4%.

Consider `CC(C)c1ccn(C2(C(=O)O)CCN(c3ccncc3F)CC2)n1`, for which the “Percent Effect” value is recorded as -3.994%.

Turning to `CC(C)(NS(C)(=O)=O)c1nc(-c2cccc(Cl)c2)no1`, the “Percent Effect” value came out at 115.9%.

In the case of `CC(C)N1CC(c2ncc(-c3ccc4c(c3)OCCO4)[nH]2)CC1=O` (stereo not drawn), the “Percent Effect” value is 5.292%.

Turning to `CC(C)c1nnc(NC(=O)N(C)Cc2ccncc2)s1`, the “Percent Effect” value is on record as 78.38%.

Regarding `Cc1cc(C)nc(NC2CC(=O)N(C(C)(C)C)C2)n1` (stereo not drawn), the “Percent Effect” value is on record as -13.08%.

On to `CCc1nc(CCNC(=O)NC2CCSCC2)cs1`, for which the “Percent Effect” value is on record as 5.983%.

For the compound `Cc1cc(F)c(S(=O)(=O)NCc2ccnc(N(C)C)n2)cc1F`, the “Percent Effect” value worked out at -5.146%.

Regarding `N#Cc1ccnc(N2CCN(CC(O)c3ccccc3)CC2)c1` (stereo not drawn), the “Percent Effect” value was determined as -34.32%.

Regarding `CCCNC(=O)CN1CCN(c2nc(CC)ns2)CC1`, the “Percent Effect” value stood at -2.637%.

In the case of `O=C([C@H]1CCCO1)N1Cc2nccn2CC(COc2cccnc2)C1` (stereo partly drawn), the “Percent Effect” value came to 99.26%.

As to `Cc1ccc(-c2n[nH]cc2CNCC2CCS(=O)(=O)C2)o1` (stereo not drawn), the “Percent Effect” value is given as -39.75%.

`CN(Cc1ccccc1)C1COC2(CCN(Cc3nccs3)CC2)C1.O=C(O)C(F)(F)F` (stereo not drawn): the “Percent Effect” value is recorded as 20.92%.

As for `CCc1nc2n(n1)CC(NCc1ccccc1OCC(=O)NC)CC2` (stereo not drawn), the “Percent Effect” value came out at 0.2163%.

For `COc1ncc(CN2CCCC2c2[nH]ncc2C(=O)N(C)C)cn1` (stereo not drawn), the “Percent Effect” value was found to be 107.3%.

With `N#Cc1ccc(S(=O)(=O)Nc2ccc(N3CCOCC3)cn2)cc1`, the “Percent Effect” value was 1.293%.

Turning to `CCOc1ccc(C(=O)N2CCCC2c2cnn(C)c2)cn1` (stereo not drawn), the “Percent Effect” value is recorded as 110.2%.

For `COc1cccc(CN2CCC3(CC2)CCN(c2ncc(F)cn2)C3)c1.O=C(O)C(F)(F)F`, the “Percent Effect” value is on record as 3.548%.

Regarding `Cc1ccc(NC(=O)CNc2cccc3c2CCCC3)c(Br)c1`, the “Percent Effect” value is 9.995%.

Turning to `CNC(=O)c1cccc(CN2CCC(N(C)Cc3noc(C)n3)C2)c1` (stereo not drawn), the “Percent Effect” value is 9.379%.

For `Cc1ccccc1C(CC(=O)NCc1nnc(N)s1)c1ccccc1` (stereo not drawn), the “Percent Effect” value is reported as 1.078%.

`CCOC(C)C(=O)NCc1cccc(CN2CCCCCC2)c1` (stereo not drawn): the “Percent Effect” value was 0.5451%.

Consider `CC(C)N(CCO)C(=O)C1CCC(=O)N(Cc2ccc(Cl)cc2)C1` (stereo not drawn), for which the “Percent Effect” value is listed as 0.7255%.

Regarding `CCS(=O)(=O)N1C[C@H](c2nc(C)no2)C[C@H]2OCC[C@H]21`, the “Percent Effect” value is 131.3%.

`Cc1cc(C)n(CC2CN(CC3CCCC3)CCO2)n1` (stereo not drawn): the “Percent Effect” value turned out to be 115%.

`CC(NCCN1CCC(N(C)C)CC1)c1ccc(Cl)s1` (stereo not drawn): the “Percent Effect” value is 1.149%.
